# Measurements: PubChem BioAssay AID686979 (National Center for Advancing Translational Sciences (NCATS), 2013)
# About 50,000 (12%) of roughly 420,000 compounds were called active. Inconclusive results (about 26%) are left out. Shown is part of a subset that was picked to be rich in actives. Unmarked numbers belong to inactive results. Calls come from the whole dose curve; as a rule, active = well fitted inhibition curve with a large enough effect; inconclusive = small, poorly fitted or top-dose-only effect; inactive = flat fitted curve, though single readings scatter.
# Test: qHTS for Inhibitors of human tyrosyl-DNA phosphodiesterase 1 (TDP1): qHTS in cells in presence of CPT; note: nearly all actives have a fitted effect of over 55% in size
# Conditions: chicken DT40 Tdp1-/-;hTDP1 cells + 20 nM CPT, ATP luminescence, 48 h; series mostly up to 46.2 µM; activity change, negative = growth inhibition: at the top concentration
# How it was run: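 Chicken DT40 Tdp1-/- cells complemented with human TDP1, 400 cells/well, exposed to compounds plus 20 nM camptothecin for at least 48 h at 37 C; viability read as ATP content by CellTiter-Glo luminescence.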
# % is set by controls: 0 for no effect and ±100 for the full control effect; potency is the fitted concentration of half-maximal effect.
SMILES,"activity change, negative = growth inhibition",Potency
O=C(NCCc1ccc(Cl)cc1)c1cccc(N2CCCC2=O)c1,-22.3%,
Cc1cc(CNC(=O)C2CCC(=O)N(CCc3ccc(Cl)cc3)C2)no1 (stereo not given),-10%,
COc1ccc(Br)c2c1C(=O)CC2,5.78%,
O=C(Nc1cc(Cl)ccc1N1CCOCC1)c1ccc(N2CCCC2=O)cc1,-12.9%,
CN(Cc1ccccn1)Cc1nc(-c2ccc(Cl)cc2)no1,-0.996%,
CCOc1ccccc1C1CC(c2ccc(Cl)cc2)Nc2nc(N)nn21 (stereo not given),,18.4 µM (active)
Cc1cccc(NC(=O)Nc2ccc(OCc3ccccc3)cc2)n1,-26.1%,
O=S(=O)(c1ccc(Br)cc1)c1nc(-c2ccccc2)oc1N1CCOCC1,-29.8%,
CN(CC(=O)Nc1cccc(F)c1)C(=O)C1CSC2(C)CCC(=O)N12 (stereo not given),5.41%,
Cc1onc(-c2c(F)cccc2Cl)c1C(=O)N(C)CC(=O)Nc1cccc(F)c1,10.5%,
CN(C(=O)c1c(Cl)cnn1C)C12CC3CC(CC(C3)C1)C2,6.33%,
Cc1ccc(Cn2c(SCC(=O)N/N=C/c3ccccc3OCC(=O)O)nc3ccccc32)cc1,-7.54%,
Cc1cn(C)c(CC(=O)NCc2ccccc2)c1C(=O)O,-2.5%,
CCN(CC(=O)NCc1ccc(Cl)cc1)C(=O)CSc1ccccc1,-16.6%,
COCc1[nH]nc2c1C(C1C=CCCC1)C(C#N)=C(N)O2 (stereo not given),,13 µM (active)
CCc1ccc(NC(=O)CS(=O)CC(=O)N2CCN(c3ccccc3F)CC2)cc1 (stereo not given),3.72%,
Cc1oc2ncn(CC(C)C)c(=O)c2c1C(=O)N1CCN(c2ccccc2F)CC1,3.61%,
CCCN(CCC)CCCNC(=O)CNC(=O)c1nn(-c2ccc(OC)cc2)c(=O)c2ccccc12,11.6%,
c1cnc(Nc2nc(-c3ccc4ccccc4c3)cs2)nc1,,29.1 µM (active)
Cc1cc(C)c(S(=O)(=O)N2C=CC(C(F)(F)F)=NCC2)c(C)c1,2.91%,
CCc1ccccc1NC(=O)c1ccc(F)c(S(=O)(=O)NC2CCCCCC2)c1,-21.5%,
O=C(NC1CCCCC1)c1cc([N+](=O)[O-])ccc1N1CCOCC1,-4.33%,
CC(=O)N(O)CCCCCNC(=O)CCC(=O)N(O)CCCCCNC(=O)CCC(=O)N(O)CCCCCNC(=O)CCC(=O)O,18.6%,
O=C(C(=O)N1CCc2ccccc2C1)c1c[nH]c2ccccc12,-0.41%,
CCCCC[C@@H]1C=C(C(=O)OCC)[C@H](c2ccccc2)N1S(=O)(=O)c1ccc(C)cc1,,14.6 µM (active)

SMILES,"activity change, negative = growth inhibition",Potency
CC(Oc1ccccc1[N+](=O)[O-])C(=O)N/N=C/c1ccoc1 (stereo not given),-10.4%,
COc1ccc(-c2nc(SCC(=O)N3CCCC3)n[nH]2)cc1,-4.75%,
Cc1ccc(Cn2c(C)nc3c(c2=O)c2nc4ccccc4nc2n3Cc2ccco2)cc1,,25.9 µM (active)
CCCc1nc(SCC(=O)Nc2ccccc2OC)c2c(=O)n(C)c(=O)n(C)c2n1,,14.6 µM (active)
COCC(=O)Nc1c(C(=O)N2CCCC2)oc2ccccc12,18.4%,
CCCS(=O)(=O)N1CCCC(C(=O)N2CCN(c3ccccc3)CC2)C1 (stereo not given),-5.02%,
Nc1nc(SCC(=O)Nc2cc(C(F)(F)F)ccc2Cl)[nH]c(=O)c1NC(=O)c1ccco1,2.93%,
O=S(=O)(/C=C/c1ccccc1)N1CCNCC1,-4.52%,
CCOc1ccc(N(CC(=O)Nc2cccc(OC)c2)S(C)(=O)=O)cc1,-24.5%,
CCOC(=O)c1c(CN(C)C)n(-c2ccccc2)c2cc(Br)c(O)cc12,-18.9%,
COc1cc2c(cc1NC(=O)CN1CCN(S(=O)(=O)c3ccc(F)cc3)CC1)oc1ccccc12,-14.8%,
CSc1nc2c(c(=O)[nH]1)C(c1cccc(Cl)c1Cl)CC(=O)N2 (stereo not given),5.31%,
CC(C)=CCN1CCN(Cc2ccc(Oc3ncccn3)cc2)CC1CCO (stereo not given),-0.653%,
CCOCCCn1c(SCC(=O)Nc2ccc(CC)cc2)nc2ccccc2c1=O,,14.6 µM (active)
CCCCNC(=O)CCn1c(=O)c2ccccc2n(Cc2cc(C)ccc2C)c1=O,-3.9%,
NC(=O)c1cc(S(=O)(=O)NCCCc2ccco2)cs1,-27.2%,
CC1CC(=O)N(CC(=O)Nc2cccc(Cl)c2)c2ccccc2S1(=O)=O (stereo not given),-20.5%,
O=C(NC1CC(=O)N(c2ccc(F)cc2)C1)c1cccs1 (stereo not given),-7.52%,
Cc1ccc(N2CCN(C3=NC(=O)/C(=C\c4cccs4)S3)CC2)cc1,-11.5%,
Cc1cc(C)cc(-c2nnc(SCC(=O)NC3CC3)o2)c1,-10.3%,
Cc1c(CNCCc2ccccc2)c(C(=O)O)c(C)n1-c1ccccc1,-21.1%,
S=C(Nc1ccc(Br)cc1)NC1CCN(Cc2ccccc2)CC1,,16.4 µM (active)
Cc1ccc(C(C)C)c(OCCSc2nc3ccccc3n2CC(=O)O)c1,-6.59%,
CCOC(=O)N1CCN(c2cc(C)c([N+](=O)[O-])cc2F)CC1,,20.6 µM (active)
NC(=O)C1CCN(C(=O)c2ccc3c(=O)n(Cc4cccc(Br)c4)c(=S)[nH]c3c2)CC1,-0.901%,
